Data published in ChEMBL document CHEMBL3433997, “St. Jude Leishmania screening dataset” (2016).

Columns and labels:
Format in all cases: functional
[1] = target: Solute carrier family 2, facilitated glucose transporter member 1 (Homo sapiens) (UniProt P11166); experiment: ST_JUDE_LEISH: Cytotoxicity at 2uM final concentration against transgenic Leishmania Mexicana promastigotes LmGLUT1 that are glucose transport deficient and complemented with the human glucose transporter GLUT1. Activity is measured by DNA content using SYBR green in vitro
Chain of Solute carrier family 2, facilitated glucose transporter member 1 (Homo sapiens) (P11166 whole entry): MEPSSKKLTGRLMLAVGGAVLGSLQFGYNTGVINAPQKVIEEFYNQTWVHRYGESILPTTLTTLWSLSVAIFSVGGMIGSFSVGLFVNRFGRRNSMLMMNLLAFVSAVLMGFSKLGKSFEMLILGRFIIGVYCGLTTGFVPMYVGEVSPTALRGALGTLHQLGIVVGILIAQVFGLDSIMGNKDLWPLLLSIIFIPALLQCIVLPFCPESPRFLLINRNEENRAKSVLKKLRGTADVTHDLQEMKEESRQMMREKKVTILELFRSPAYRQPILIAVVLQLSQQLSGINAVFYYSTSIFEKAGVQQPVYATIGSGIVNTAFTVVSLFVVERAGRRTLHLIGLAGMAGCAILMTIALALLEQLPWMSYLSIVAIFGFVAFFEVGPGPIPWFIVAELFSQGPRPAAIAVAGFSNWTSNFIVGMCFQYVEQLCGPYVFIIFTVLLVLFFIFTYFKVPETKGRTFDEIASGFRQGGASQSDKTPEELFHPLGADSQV

[2] = target: Hexose transporter 1 (Plasmodium falciparum) (UniProt O97467); experiment: ST_JUDE_LEISH: Cytotoxicity at 2uM final concentration against transgenic Leishmania Mexicana promastigotes LmPfHT that are glucose transport deficient and complemented with the Plasmodium falciparum hexose transporter. Activity is measured by DNA content using SYBR green in vitro
[3] = target: Glucose transporter (Leishmania mexicana) (UniProt O61059); experiment: ST_JUDE_LEISH: Cytotoxicity at 2uM final concentration against transgenic Leishmania Mexicana promastigotes LmGT2 that are glucose transport deficient and complemented with the L. Mexicana glucose transporter 2. Activity is measured by DNA content using SYBR green in vitro

Structure (SMILES)	inhibition [1] [%]	inhibition [2] [%]	inhibition [3] [%]
CCCC1N=C(N)N=C(N)N1c1ccc(OC)cc1 (centres undefined)	1.53	-0.34	1.56
COc1ccc2nccc([C@@H](O)CN3CCC(NCCOc4cccc(C(F)(F)F)c4Cl)CC3)c2c1	11.3	12	6.66
O=C(Nc1cccc(CN2CCCN(Cc3ccc4c(c3)OCO4)CC2)c1)c1cc2ccccc2s1	-0.41	-0.3	-3.63
c1ccc2c(C3CCN(CCCCOc4ccc5c(c4)CCN(C4CCC4)CC5)CC3)c[nH]c2c1	-2.06	3.7	4.47
Cc1nc(-c2ccc3c(c2)CCN(CCC2CCC(NC(=O)c4cc5cccc(Cl)c5[nH]4)CC2)CC3)no1 (centres undefined)	0.58	7.07	6.97
c1cc(CNCC2CCCO2)cc(-c2ccc(-c3nc4ccccc4[nH]3)s2)c1 (centres undefined)	0.61	-3.37	-0.92
CS(=O)(=O)Cc1ccc(Nc2ncc(Cl)c(Nc3cccnc3C(N)=O)n2)cc1	28.2	32.1	23
O=C(/C=C/c1ccc(I)cc1)NCCCCCN1CCC(c2c[nH]c3ccccc23)CC1	3.43	1.79	2.95
O=C(NC1CCC(N2CCC(c3nc4ccccc4s3)CC2)CC1)c1cc2ccccc2[nH]1 (centres undefined)	-0.44	-2.33	-1.51
CCNc1cc(C(=O)N[C@@H](Cc2ccccc2)[C@H](O)CNC(C)(C)CC(C)(C)C)c(F)c(N2CCCCS2(=O)=O)c1	-2.27	-1.17	-0.53
CC(C)CN(c1nc(C(=O)NNC(=O)[C@H](CC2CC2)NC(=O)c2cc3cc(OCCN4CCCCC4)ccc3o2)cs1)C1CC1	-3.13	0.58	0.46
CN1CCN(CCCN(Cc2cccc(-c3cccc(CNC4CCCC4)c3)c2)C(=O)/C=C/c2ccccc2)CC1	-1.1	-0.02	-2.44
O=C(NCCCCCN1CCC(c2c[nH]c3ccccc23)CC1)Nc1cccc(I)c1	14.6	12.6	5.88
O=C(NC1CCC(CCN2Cc3ccc(Br)cc3C2)CC1)c1cccc(-c2cccnc2)c1 (centres undefined)	3.16	4.93	-1.16
Cc1ccc(C(c2nnnn2C2CCCC2)N(Cc2ccco2)Cc2ccccc2Cl)cc1 (centres undefined)	9.7	9.7	8.53
CN1CCC(N2CCC(Oc3cccc(C(=O)NCCCC4CCCC4)c3)CC2)CC1	10.9	10.4	10.3
Fc1ccc2[nH]c(-c3ccc(-c4ccc(CN5CCC(CCN6CCCCC6)CC5)cc4)s3)nc2c1	5.18	3.85	4.98

Structure (SMILES)	inhibition [1] [%]	inhibition [2] [%]	inhibition [3] [%]
N#Cc1ccc(N/C(=N\c2ccccc2Br)N(C2CCCCC2)C2CCCCC2)c(O)c1	6.11	4.65	5.56
CCCCCCCCCCNCC(O)c1ccc(O)c(C(=O)OC)c1 (centres undefined)	-0.21	1.42	0.52
CCOC(=O)c1cccc(NC(=O)Nc2cc(C)nc3ccccc23)c1	9.1	6.21	5.11
Cc1cc(N[C@@H](Cc2ccccc2)C(=O)NCCOc2ccccc2)nc(NCC2CCCCC2)n1	6	6.54	0.5
CCOC(=O)c1cnc2c(OC)cc(OC)c(Cl)c2c1Nc1cccc(C)c1	9.4	8.66	4.43
c1ccc(-c2[nH]c3ccccc3c2CN2CCC(N3CCCCC3)CC2)nc1	-2.72	-0.46	-1.64
Cc1c(O)cccc1Nc1ccnc2ccc(C(F)(F)F)cc12	-0.14	0.25	-1.33
COc1ccc(C2CCN(CCCCNC(=O)c3ccc(NC(=O)c4ccc(Cl)cc4)cc3)CC2)cc1Cl	-0.02	0.63	4.45
CN1CCc2ccc(NC(=O)Nc3cccc([N+](=O)[O-])c3)cc2C1	1.58	0.7	1.63
CN(C)CCOc1ccc(/C(=C(/CCCn2ccnc2)c2ccccc2)c2ccc(O)cc2)cc1	4.25	6.01	5.69
CC(C)c1ccc(CN2CCC(CNC(=O)c3cc(-c4cccc(Cl)c4)cs3)C2)cc1 (centres undefined)	1.24	3.19	-0.24
CC(C)CCN1CCC(Oc2ccc(NC(=O)c3ccc4ncccc4c3)cc2Cl)C1 (centres undefined)	1.24	2.56	1.94
CC(C)Cc1nc(N)nc(N)c1-c1ccc(Cl)cc1	6.51	5.64	5.17
O=C(NCCN1CCOCC1)c1ccc(CNC(=O)c2ccc(O)c(-c3ccc(Cl)c(Cl)c3)c2)cc1	1.82	2.76	1.84
CCCCN1CCN(c2cc(NS(=O)(=O)c3cccc(C(=O)Nc4ccc(C(F)(F)F)cc4)c3)ccc2OC)CC1	0.33	-1.12	-1.22
CC(Sc1nc2sccc2c(=O)n1C)C(=O)Nc1ccc2c(c1)OCO2 (centres undefined)	4.94	5.47	3
